Source: PubChem
HT1080-NT tox = kills 2HG-producing HT-1080-NT fibrosarcoma cells | HT-1080-NT fibrosarcoma viability, CellTiter-Glo ATP luminescence, 48 h | Potency, µM (titrated, usually from 46.1 µM), inactives show at the highest dose activity, negative = less viability, most hits filed as cytotoxic | actives 1.6% (n = 360,000) | AID 686970;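 further: NT is the 2HG producing partner of a matched IDH1 knockdown line; potency means the concentration at half of the fitted maximal effect; 0% = DMSO-treated cells and -100% = media-only wells without cells; nearly all actives have a fitted effect of over 55% in size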
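HT-1080-NT fibrosarcoma cells (2HG-overproducing), 750 cells/well in RPMI with 5% FBS, dosed after 2 h and incubated 48 h at 37C. CellTiter-Glo luminescence normalized to DMSO and no-cell wells; concentration-response curves fitted and classed.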
DT40 TDP1 CPT = growth inhibition of DT40 Tdp1-/-;hTDP1 cells with camptothecin (screen for TDP1 inhibitors) | chicken DT40 Tdp1-/-;hTDP1 cells + 20 nM CPT, ATP luminescence, 48 h | Potency, µM (top dose mostly 46.2 µM), inactives show at the highest dose activity change, negative = growth inhibition, most hits filed as inhibitors | actives 12% (n = 420,000); further: potency means the concentration at half of the fitted maximal effect; nearly all actives have a fitted effect of over 55% in size
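Chicken DT40 Tdp1-/- cells stably complemented with human TDP1 were seeded at 400 cells/well in medium containing 20 nM camptothecin, exposed to pin-transferred compounds, and grown at 37 °C for at least 48 hr. Viability was read as ATP luminescence.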
IL1B secr inh = inhibitors of inflammasome signaling (IL-1 beta secretion); THP-1 LPS/ATP IL-1B secretion, AlphaLISA, 16 h; hits give low values; activity change, % at 57.5 µM; actives 4.7% (n = 360,000); AID 743279; in the data active means activity change below about -50%; inconclusive means mostly about -30% to -49%
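Secreted IL-1B measured by AlphaLISA bead assay after 16 h compound exposure of THP-1 cells; compounds (final up to 57.5 uM) added 1 h before LPS (250 ng/mL) and ATP (1.25 mM) stimulation; lower signal means less secretion.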
TDP1 cell noCPT = qHTS for Inhibitors of human tyrosyl-DNA phosphodiesterase 1 (TDP1): qHTS in cells in absence of CPT; DT40 Tdp1-/- hTDP1 cells, no CPT, ATP luminescence, 48 h; AID 686978, 2013; actives 15% (n = 420,000); Potency, µM (titrated, usually from 46.2 µM), for inactives: at the highest dose activity change, negative = growth inhibition, most hits filed as inhibitors; further: potency means the concentration at half of the fitted maximal effect; nearly all actives have a fitted effect of over 55% in size
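Chicken DT40 Tdp1-/- cells stably complemented with human TDP1 were seeded at 400 cells/well with DMSO in place of 20 nM camptothecin. After compound pinning, cells grew at least 48 hr at 37 °C; viability read by CellTiter-Glo luminescence.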
HT1080 IDH1KD tx = HT-1080 IDH1 knockdown cell toxicity (counter line). HT-1080 IDH1 knockdown viability, ATP luminescence, 48 h. Potency, µM (titrated, usually from 46.1 µM), without a hit: top-dose activity, negative = toxicity, actives largely listed as cytotoxic. actives 2% (n = 360,000);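 further: potency means the concentration at half of the fitted maximal effect; 0% = DMSO wells and -100% = cell-free medium wells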
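% activity derives from luminescence (CellTiter-Glo), normalised to DMSO and no-cell wells. HT-1080-IDH1KD cells, 750/well, had 48 h compound exposure at 37 °C.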
Numbers without * were called inactive; ? = inconclusive; . = no result given; [ ] = remark or other dose. Most compounds without a hit are left out; they make up all but 19% or so of the library. Unless noted, the call rests on the fitted dose curve; in most records, active means well fitted curve in the direction sought with a large enough effect; inconclusive means small, poorly fitted or top-dose-only effect, or another doubt; inactive means no such curve, though single readings can be large; an effect the other way counts as inactive or inconclusive. Unless noted, on the % scale 0 is the no-effect control and ±100 the full control effect.

SMILES	HT1080-NT tox	DT40 TDP1 CPT	IL1B secr inh	TDP1 cell noCPT	HT1080 IDH1KD tx
Cn1nc(-c2ccc(OCC(=O)Nc3ccc(Cl)cc3)cc2)c2ccccc2c1=O	.	?	.	20.6µM*	.
CC(=O)c1cccc(NC(=O)Cn2c(=O)oc3cc(S(=O)(=O)N4CCCC4)ccc32)c1	10.3%	4.3%	24.0	-11.3%	7.9%
COc1ccc2c(c1OC)C(=O)O[C@@H]2[C@H]1c2c(cc3c(c2OC)OCO3)CCN1C	.	4.0%	.	-25.5%	.
COCCn1c(SCC(=O)Nc2ccc(Cl)c(S(=O)(=O)N(C)C)c2)nc2ccccc21	-22.7%	?	0.0	16.4µM*	-20.8%
CC(=O)c1c(C)oc2c1C(=O)c1ccccc1C2=O	-1.4%	8.2µM*	35.2	7.31µM*	-5.0%
CCOC(=O)c1c(NC(=O)c2cc(C)on2)sc(C)c1C	.	-1.2%	.	2.8%	.
CCOc1ccccc1C(=O)NCC(=O)NCC(C)(C)N1CCOCC1	5.4%[9.24 µM]	0.4%	-4.0	18.6%	6.2%
CCCC(=O)Nc1c2c(nc3ccccc13)N(c1ccccc1)CC2	?	?	0.0	?	25.9µM*
COc1cc(CN2CCOc3ccc(CN4CCC(O)(c5cccnc5)CC4)cc3C2)cc(OC)c1	.	5.8%[9.04 µM]	.	-12.5%	.
COc1ccc(-c2csc(NC(=O)Cc3ccccc3F)n2)c(OC)c1	-14.9%	?	-60.5*	?	-21.6%
O=C(NCc1cccc(Cl)c1)c1cc(COc2ccc3ncccc3c2)on1	-20.0%	16.4µM*	?	20.6µM*	-21.3%
Cc1nccc(-c2cccc(NC(=O)Nc3ccc(Cl)cc3)c2)n1	-11.1%	-15.7%	-22.1	?	-11.8%
Cn1c(=O)oc2cc(S(=O)(=O)N3CCCC(C(=O)NCc4ccccc4Cl)C3)ccc21 (stereo not drawn)	.	-21.8%	.	-16.7%	.
CNC(=O)Cn1nc(C)c(S(=O)(=O)N2CCOCC2)c1C	16.3%	1.7%	9.2	-1.9%	6.0%
CCOC(=O)CC1CCCCN1Cc1cn[nH]c1-c1ccc(F)cc1F (stereo not drawn)	1.2%	-13.1%	15.9	-20.2%	-3.2%
Oc1ccc(O)c(C=NNC(=S)NC2CC3CC2C2C=CCC32)c1 (stereo not drawn)	-3.0%	18.4µM*	68.9	?	-27.2%
Cc1ccc2nc(Nc3nc(CSc4nc5ccccc5s4)cc(=O)[nH]3)nc(C)c2c1	13.2%	11.6µM*	1.0	14.6µM*	7.4%
CCOc1ccc(NC(=S)N2CCC(C(O)(c3ccccc3)c3ccccc3)CC2)cc1	-13.1%	-19.4%	-16.6	?	-13.3%
Cc1ccc(NC(=O)Nc2nnc(SCC(=O)Nc3ccc(F)cc3F)s2)cc1	.	12.2%	.	-0.6%	.
O=C(N/N=C/C1CC=CCC1)c1ccc(Cl)cc1O (stereo not drawn)	6.7%	-2.1%	0.0	-2.0%	-9.9%
CC(C)(C)NC(=O)CSc1nc2ccc(Nc3nc(N4CCOCC4)nc(N4CCOCC4)n3)cc2s1	?	13µM*	-8.3	6.51µM*	?
c1ccc(-c2nc(NCC3CCCO3)c3oc4ccccc4c3n2)cc1 (stereo not drawn)	-14.8%	-19.7%	3.6	?	-4.0%
Cc1sc2nc(C3CC3)nc(SCC(=O)N3CCc4ccccc4C3)c2c1C	-0.7%	?	-75.5*	20.6µM*	-5.6%
N#Cc1ccc(-c2cccs2)nc1SCc1cccnc1	?	0.517µM*	92.8	0.411µM*	?
CN(C)c1ccc(CNC(=O)C2CCN(C(=O)c3ccc(-n4ccc5ccccc54)s3)CC2)cc1	.	20.6µM*	.	20.6µM*	.
SMILES	HT1080-NT tox	DT40 TDP1 CPT	IL1B secr inh	TDP1 cell noCPT	HT1080 IDH1KD tx
CC1(c2ccc([N+](=O)[O-])cc2)NC(=O)NC1=O (stereo not drawn)	-2.7%	23.7%	6.1	16.0%	-2.0%
Cc1cccc(N2CCN(Cc3cnc(Cl)s3)CC2C)c1 (stereo not drawn)	-15.2%	3.9%	36.0	-21.5%	-7.4%
COc1cccc(NCc2cc(=O)oc3cc(C)c(O)cc23)c1	-23.6%	?	-6.1	?	-0.9%
CCOc1cc2c(cc1OCC)C(c1ccc(OC)c(OC)c1)N(c1ccc(C(=O)O)cc1)C(=O)C2 (stereo not drawn)	0.1%	27.4%	-1.5	-12.4%	-0.7%
c1ccc2c(Nc3ccc(N4CCOCC4)cc3)nc(N3CCOCC3)nc2c1	?	?	-70.3*	20.6µM*	?
COC(=O)C1=C(C)NC(=O)/C1=C\c1cc(C)n(-c2cc(C)cc(C)c2)c1C	-9.8%	?	-59.6*	?	?
Nc1ccc(Oc2cc(N)cc(Oc3ccccc3)c2)cc1	-14.0%	-8.5%	?	-23.9%	-23.6%
COc1ccc(OC)c(-c2noc(CSc3nnc(-c4ccccc4)n3-c3ccccc3)n2)c1	.	14.6µM*	.	5.17µM*	.
COc1ccc(C(CCNCc2ccc(OC(C)C)cc2)C(C)C)cc1 (stereo not drawn)	?	4.61µM*	.	6.51µM*	?
Cc1nnc(-c2cccc(C(F)(F)F)c2)nc1N1CCOCC1	-19.9%	4.6%	-2.9	14.6µM*	-9.5%
O=C(O)c1ccc(-n2nc(C(F)(F)F)cc2-c2cccs2)cc1	29.2%	7.5%	14.6	-20.1%	0.0%
CC(=O)NC(c1cccc(F)c1)c1nc(-c2cccc(C(C)C)c2)cs1 (stereo not drawn)	-23.2%	25.9µM*	-19.0	20.6µM*	-20.4%
O=C(Nc1nnc([C@H]2C[C@H](O)[C@@H](CO)O2)s1)Nc1cccc2c1CCCC2	14.2%	-2.3%	30.1	-7.7%	24.9%
CN1CCN(c2nc(-c3ccc(Br)cc3)nnc2-c2ccccc2)CC1	?	16.4µM*	-57.9*	11.6µM*	20.6µM*
CNC(=O)c1cc(Oc2ccc(NC(=O)c3[nH]c(-c4ccccc4)c4c3C(=O)N(C)C4=O)cc2)ccn1	20.3%	?	37.3	?	11.1%
Cc1ccc(NC(=O)C2CCN(S(=O)(=O)c3ccc4c(c3)oc(=O)n4C)CC2)cc1	0.2%	-4.4%	14.6	14.7%	1.5%
